Active and inactive are the calls of the source.

The nature of test [1]: optical density shifts of acrAB sulA E. coli – strain DRC41, OD650, 48 h, E. coli filamentation inducer project, primary screen (AID 1152).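 Note: E. coli MC1000 strain DRC41 lacking acrAB efflux pump and sulA.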 Conditions: higher = more signal, called active from +8 up or from −8 down.
Test [2] is described as follows: probe aLefty1 binding on compound microarray – biochemical, small-molecule microarray, 635/667 nm fluorescence, primary screen (AID 1153).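 Note: score merges spot fluorescence with signal-to-noise ratio from the scanned slide images.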 Conditions: higher = more signal.
Test [3] in a line: plasmodial surface anion channel blockers, osmotic lysis – cell-based, P. falciparum Indochina, OD700, 1 h, primary screen (AID 1154). Conditions: P. falciparum Indochina infected RBC osmotic lysis, higher = more signal, called active from +8 up or from −8 down.
A short description of test [4]: plasmodial surface anion channel blockers, osmotic lysis – cell-based, P. falciparum Indochina, OD700, 2 h, primary screen (AID 1155).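 Note: lysis reports solute entry through the parasite surface anion channel PSAC.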 To be noted: P. falciparum Indochina infected erythrocytes, higher = more signal, called active from +8 up or from −8 down.
Test [5] in a line: changes in parasitized red cell lysis, either direction – P. falciparum Indochina, OD700, 3 h, PSAC antagonist project, primary screen (AID 1156). Conditions: P. falciparum-infected erythrocytes, osmotic lysis, higher = more signal, called active from +8 up or from −8 down.
Test [6] in a line: plasmodial surface anion channel blockers, osmotic lysis – cell-based, P. falciparum Indochina, OD700, 18 h, primary screen (AID 1157). Conditions: P. falciparum Indochina infected erythrocytes, osmotic lysis OD700, 18 h; higher = more signal, called active from +8 up or from −8 down.
Test [7] in a line: S6 kinase pathway phospho-S6 level changes – cell-based, A549, cytoblot, luminescence, serum-stimulated, primary screen (AID 1158).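 Note: serum-stimulated A549 lung adenocarcinoma cells; signal is phosphorylated S6 detected by cytoblot immunostaining with HRP secondary.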 To be noted: 5 h, higher = more signal.
Test [8] has as its target NADPH oxidase 2 (Homo sapiens) (UniProt P04839). Briefly: compounds shifting NOX2 Amplex Red fluorescence – cell-based, HEK293-NOX2, PMA-stimulated, NOX inhibitor project, primary screen (AID 1159). Note: test concentration not given here. Conditions: 45 min, higher = more signal, called active from +8 up or from −8 down.
In test [9] the target is NADPH oxidase 4 (Homo sapiens) (UniProt Q9NPH5). The test is described as follows: compounds shifting NOX4 Amplex Red fluorescence – cell-based, HEK293-NOX4, tetracycline-induced, NOX inhibitor project, primary screen (AID 1160). To be noted: HEK293-NOX4, Amplex Red H2O2 fluorescence, 45 min; higher = more signal, called active from +8 up or from −8 down.
Test [10] concerns the target NADPH oxidase 5 (Homo sapiens) (UniProt Q96PH1). Briefly: compounds shifting NOX5 Amplex Red fluorescence – cell-based, HEK293-NOX5, NOX inhibitor project, primary screen (AID 1161). Conditions: HEK293-NOX5, ionomycin, 45 min, higher = more signal.

Sequence of NADPH oxidase 5 (Homo sapiens) (Q96PH1 whole entry, looked up): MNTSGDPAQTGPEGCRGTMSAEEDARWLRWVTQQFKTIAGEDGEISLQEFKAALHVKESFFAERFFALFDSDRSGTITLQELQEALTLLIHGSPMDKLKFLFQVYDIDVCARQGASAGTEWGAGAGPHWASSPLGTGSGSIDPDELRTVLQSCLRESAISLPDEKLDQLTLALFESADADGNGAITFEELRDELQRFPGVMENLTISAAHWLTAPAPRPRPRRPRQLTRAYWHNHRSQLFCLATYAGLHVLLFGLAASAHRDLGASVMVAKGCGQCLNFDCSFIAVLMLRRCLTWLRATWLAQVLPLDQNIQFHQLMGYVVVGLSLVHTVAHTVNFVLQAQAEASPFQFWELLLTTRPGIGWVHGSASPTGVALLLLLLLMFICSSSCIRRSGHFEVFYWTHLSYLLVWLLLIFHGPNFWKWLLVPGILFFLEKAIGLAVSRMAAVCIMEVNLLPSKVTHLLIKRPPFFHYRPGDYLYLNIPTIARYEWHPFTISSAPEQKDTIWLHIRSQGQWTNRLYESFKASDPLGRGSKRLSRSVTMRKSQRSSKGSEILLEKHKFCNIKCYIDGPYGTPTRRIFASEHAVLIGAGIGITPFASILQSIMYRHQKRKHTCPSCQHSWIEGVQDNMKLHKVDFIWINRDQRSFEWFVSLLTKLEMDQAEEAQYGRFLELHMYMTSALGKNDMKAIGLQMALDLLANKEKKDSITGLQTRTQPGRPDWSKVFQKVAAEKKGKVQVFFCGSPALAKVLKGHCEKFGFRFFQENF
Sequence of NADPH oxidase 4 (Homo sapiens) (Q9NPH5 whole entry, looked up): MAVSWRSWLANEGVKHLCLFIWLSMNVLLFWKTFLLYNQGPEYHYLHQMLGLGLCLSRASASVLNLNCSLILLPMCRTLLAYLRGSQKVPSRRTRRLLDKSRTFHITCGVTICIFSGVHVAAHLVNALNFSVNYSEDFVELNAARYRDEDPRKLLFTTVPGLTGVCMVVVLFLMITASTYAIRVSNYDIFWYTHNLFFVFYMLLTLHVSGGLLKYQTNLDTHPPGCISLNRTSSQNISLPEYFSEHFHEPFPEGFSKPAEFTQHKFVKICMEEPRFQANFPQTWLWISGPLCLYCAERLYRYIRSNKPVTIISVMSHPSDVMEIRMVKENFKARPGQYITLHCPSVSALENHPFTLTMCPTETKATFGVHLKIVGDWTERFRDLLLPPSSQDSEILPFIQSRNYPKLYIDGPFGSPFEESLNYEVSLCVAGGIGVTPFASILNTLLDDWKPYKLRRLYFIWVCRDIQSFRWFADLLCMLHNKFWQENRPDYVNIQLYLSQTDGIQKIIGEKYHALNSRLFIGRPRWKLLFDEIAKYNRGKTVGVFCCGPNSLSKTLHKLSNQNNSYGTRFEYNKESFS
Sequence of NADPH oxidase 2 (Homo sapiens) (P04839 whole entry, looked up): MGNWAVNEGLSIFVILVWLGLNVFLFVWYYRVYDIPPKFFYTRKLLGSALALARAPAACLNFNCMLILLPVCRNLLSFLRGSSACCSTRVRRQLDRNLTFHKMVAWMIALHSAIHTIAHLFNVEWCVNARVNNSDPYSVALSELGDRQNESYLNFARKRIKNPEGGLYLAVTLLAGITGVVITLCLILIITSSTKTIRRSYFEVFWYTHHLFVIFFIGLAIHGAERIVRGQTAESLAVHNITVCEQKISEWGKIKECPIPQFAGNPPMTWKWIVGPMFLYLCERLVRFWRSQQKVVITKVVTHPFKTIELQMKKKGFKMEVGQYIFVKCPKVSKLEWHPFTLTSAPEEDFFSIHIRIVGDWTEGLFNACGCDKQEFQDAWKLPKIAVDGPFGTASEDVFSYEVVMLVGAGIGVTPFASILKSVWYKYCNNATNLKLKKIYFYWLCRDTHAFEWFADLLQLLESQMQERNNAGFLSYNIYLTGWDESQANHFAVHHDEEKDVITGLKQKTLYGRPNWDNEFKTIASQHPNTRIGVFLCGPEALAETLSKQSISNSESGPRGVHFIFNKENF

Consider `COc1ccc(CCNC(=O)[C@@H]2c3ccccc3C(=O)N(Cc3ccc(OC(F)(F)F)cc3)[C@H]2c2ccc(CO)cc2)cc1`, for which the z-score was -0.989 (inactive) in test [1]; 4.16 (inactive) in test [3]; 0.385 (inactive) in [4]; 2 (inactive) in [5]; 0.623 (inactive) in test [6]; -0.404 in test [7]. Besides, the z-score was -1.69 (inactive) in test [8], -0.245 (inactive) in test [9] and -3.56 in test [10]. This compound returned a composite z-score in test [2] of -0.291.

Turning to `O=C1C[C@@](C(=O)NC2CC2)(c2ccc([N+](=O)[O-])cc2)[C@@H](c2ccc(CO)cc2)N1CC12CC3CC(CC(C3)C1)C2`, the z-score in test [1] is 0.904 (inactive); in test [3], 2.28 (inactive); in test [4], -0.135 (inactive); in test [5] it was 0.678 (inactive); in [6] it was -0.83 (inactive); in test [7], 0.392. Further, the z-score was 0.987 (inactive) in test [8], -2.19 (inactive) in test [9] and -2.35 in test [10]. Moreover, the composite z-score in test [2] was 0.0861.

As for `O=C1OCCC=C[C@H]2OC34C=CCN(c5ccc6ccccc6c5)C(=O)[C@H]3N(CCCCCO)C(=O)[C@@H]4C12` (stereo not given in full), the z-score is 1.3 (inactive) in test [1]; 3.56 (inactive) in test [3]; 0.526 (inactive) in test [4]; 2 (inactive) in [5]; 0.599 (inactive) in test [6]; -0.37 in test [7]. Further, the z-score was 1.95 (inactive) in test [8], 0.913 (inactive) in test [9] and 2.57 in test [10]. This compound also displayed a composite z-score in test [2] of 0.831.

As for `COc1ccc(CCN2C(=O)[C@@]3(Cc4ccccc42)c2ccccc2C(=O)N(Cc2ccccc2Cl)[C@H]3c2ccc(CO)cc2)cc1`, the z-score is 0.641 (inactive) in [1]; 2.59 (inactive) in test [3]; 0.346 (inactive) in test [4]; 0.679 (inactive) in test [5]; 0.425 (inactive) in [6]; 0.306 in test [7]. In addition, the z-score in test [8] is 1.3 (inactive); in [9], -1.49 (inactive); in test [10] it was 1.28. For the same compound, the composite z-score in [2] is 0.0844.

On to `CCN(CC)c1ccc(N2CC=CC34O[C@@H]5C=CCCOC(=O)C5[C@H]3C(=O)N(CCCCCO)[C@@H]4C2=O)cc1` (stereo not given in full), for which the z-score is 2.82 (inactive) in test [1]; 2 (inactive) in test [3]; -0.0803 (inactive) in [4]; 1.11 (inactive) in test [5]; 0.352 (inactive) in [6]; -0.195 in test [7]. For the same compound, the z-score in test [8] is -0.11 (inactive); in [9], 0.604 (inactive); in [10], 0.895. This compound returned a composite z-score in test [2] of 0.0391.

As for `CCOC(=O)[C@H]1C/C=C/C[C@H](C(=O)OCC)C(=O)O[C@H]2[C@@H](OC)O[C@H](CO)[C@@H](OC(=O)Nc3ccc4c(c3)OCO4)[C@@H]2OC1=O`, the z-score was 1.2 (inactive) in [1]; 4.49 (inactive) in test [3]; 1.81 (inactive) in [4]; -0.564 (inactive) in [5]; 1.73 (inactive) in test [6]; 0.483 in test [7]. Further, the z-score was -1.09 (inactive) in [8], -0.854 (inactive) in test [9] and -0.02 in test [10]. In [2], the composite z-score was -0.0727.

With `COc1ccc([Si](C)(C)[C@@H]2[C@@H](CCn3cc([C@H](O)c4ccccc4)nn3)O[C@]3(C(=O)N(Cc4cccc(N5CCOC5=O)c4)c4ccccc43)[C@H]2C)cc1`, the z-score is 1 (inactive) in test [1]; 26.3 (active) in test [3]; 12.8 (active) in [4]; 1.33 (inactive) in test [5]; 1.68 (inactive) in test [6]; 0.324 in test [7]. In addition, the results for the z-score in [8], in test [9] and in [10] were -0.662 (inactive), 2.29 (inactive) and 1.84, respectively. The compound further displayed a composite z-score in test [2] of -0.328.

Take `CCCCCN1CC=CC23O[C@@H]4/C=C\CCCOC(=O)C4[C@H]2C(=O)N(CCCCCCO)[C@@H]3C1=O` (stereo not given in full): the z-score in test [1] is 2.24 (inactive); in test [3], 2.25 (inactive); in [4], 0.753 (inactive); in test [5], -0.387 (inactive); in test [6], 0.158 (inactive); in test [7] it was 5.32. Further, the z-score in [8] is 0.876 (inactive); in [9], 0.243 (inactive); in test [10], 1.75. The compound also returned a composite z-score in test [2] of -0.146.

`Cc1ccc([C@H]2[C@H](C(=O)O)[C@H](Sc3ccccc3)[C@@H](C(C)C)N2S(=O)(=O)c2ccc(C)cc2)cc1`: the z-score in test [1] is -1.51 (inactive); in [3], 1.09 (inactive); in test [4] it was 0.456 (inactive); in test [5] it was -0.922 (inactive); in test [6] it was 0.781 (inactive); in test [7], -0.137. Also, the values for the z-score in test [8], in test [9] and in test [10] were 1.01 (inactive), 0.349 (inactive) and 1.16, respectively. For the same compound, in test [2], the composite z-score was -0.0675.

`C[N+](C)(C)CCCCCCNC(=O)[C@H]1C[C@H]2C(=O)N3CCC[C@H]3C(=O)N2[C@H]1c1ccc(O)cc1`: the z-score in test [1] is 0.864 (inactive); in [3], 1.37 (inactive); in test [4], -0.948 (inactive); in test [5], -0.937 (inactive); in test [6], -1.44 (inactive); in test [7], 0.707. Also, the z-score was -0.87 (inactive) in [8], -1 (inactive) in test [9] and -2.81 in test [10]. In test [2], the composite z-score is -0.0489.

For the compound `CC(C)=CCCC(C)=CC(O)C1C=CC2C(=O)N(c3ccccc3)C(=O)C2N1Nc1ccccc1` (stereo not given), the z-score was -1.8 (inactive) in test [1]; 1.37 (inactive) in [3]; 1.4 (inactive) in test [4]; 1.09 (inactive) in test [5]; 1.27 (inactive) in [6]; -1.29 in [7]. The z-score in [8] was -1.26 (inactive); in test [9], -4.03 (inactive); in [10], -2.54. In test [2], this compound yielded a composite z-score of 0.805.

In the case of `N#Cc1ccc(NN2C(C(O)C3CCCCC3)C=CC3C(=O)N(c4ccccc4)C(=O)C32)cc1` (stereo not given), the z-score in test [1] was -1.35 (inactive); in [3] it was 13.2 (active); in [4], 2.67 (inactive); in test [5] it was 3.79 (inactive); in test [6] it was 1.49 (inactive); in test [7], -0.911. Further, the z-score in [8] was -2.02 (inactive); in test [9] it was -3.88 (inactive); in [10], -3.01. This compound had a composite z-score in [2] of 0.545.

The values above are taken from PubChem BioAssay.
